The whole screen tested about 5,500 compounds, of which about 2,000 (36%) were called active. Roughly 18% stayed inconclusive and do not appear here. No stated cut-off is given here; in the data, active means normalized growth mostly below about 0.91 (no sharp cut-off); inconclusive means no clear call, values can overlap the other calls; inactive means mostly above about 0.92. The list shows a part of the results.
Test: chemical genetic growth profiling, strain panel (AID 1159580);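 further: tested at 20 µM; growth read once vehicle control cultures reached saturation at 30 °C; 1 = growth at the plate median or of vehicle wells; lower values mean less growth of the strain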
Conditions: S. cerevisiae deletion strains, growth OD
[1] = locus YAR019C, strain CDC15, hits give low values
[2] = locus YBL105C, strain PKC1, hits give low values
[3] = locus YBR135W, strain CKS1, hits give low values
[4] = locus YBR136W, strain MEC1, hits give low values
[5] = locus YBR160W, strain CDC28, hits give low values
[6] = locus YDL017W, strain CDC7, hits give low values
[7] = locus YDL028C, strain MPS1, hits give low values
[8] = locus YDL101C, strain DUN1, hits give low values
[9] = locus YDL108W, strain KIN28, hits give low values
[10] = locus YDL132W, strain cdc53, hits give low values
[11] = locus YDL214C, strain PRR2, hits give low values
[12] = locus YDR052C, strain DBF4, hits give low values
[13] = locus YDR054C, strain cdc34, hits give low values
[14] = locus YDR226W, strain ADK1, hits give low values
[15] = locus YDR477W, strain SNF1, hits give low values
[16] = locus YER123W, strain YCK3, hits give low values
[17] = locus YER133W, strain GLC7, hits give low values
[18] = locus YFL009W, strain cdc4, hits give low values
[19] = locus YFL029C, strain CAK1, hits give low values
[20] = locus YFR003C, strain YPI1, hits give low values
[21] = locus YFR019W, strain FAB1, hits give low values
[22] = locus YFR028C, strain CDC14, hits give low values
[23] = locus YGR040W, strain KSS1, hits give low values
[24] = locus YGR052W, strain FMP48, hits give low values
[25] = locus YGR092W, strain DBF2, hits give low values
[26] = locus YHR030C, strain SLT2, hits give low values
[27] = locus YHR079C, strain IRE1, hits give low values
[28] = locus YHR082C, strain KSP1, hits give low values
[29] = locus YHR205W, strain SCH9, hits give low values
[30] = locus YIL147C, strain SLN1, hits give low values
[31] = locus YJL095W, strain BCK1, hits give low values
[32] = locus YJL128C, strain PBS2, hits give low values
[33] = locus YJL157C, strain FAR1, hits give low values
[34] = locus YJR016C, strain ILV3, hits give low values
[35] = locus YJR066W, strain TOR1 (second series), hits give low values
[36] = locus YJR066W, strain TOR1, hits give low values
[37] = locus YKL048C, strain ELM1, hits give low values
[38] = locus YKL067W, strain YNK1, hits give low values
[39] = locus YKL101W, strain HSL1, hits give low values
[40] = locus YKL193C, strain SDS22, hits give low values
[41] = locus YKL203C, strain TOR2, hits give low values
[42] = locus YLR113W, strain HOG1, hits give low values
[43] = locus YLR133W, strain CKI1, hits give low values
[44] = locus YLR403W, strain SFP1, hits give low values
[45] = locus YML070W, strain DAK1, hits give low values
[46] = locus YMR001C, strain CDC5, hits give low values
[47] = locus YMR205C, strain PFK2 (second series), hits give low values
[48] = locus YMR277W, strain FCP1, hits give low values
[49] = locus YNL006W, strain LST8, hits give low values
[50] = locus YNL020C, strain ARK1, hits give low values
[51] = locus YNL161W, strain CBK1, hits give low values
[52] = locus YNL183C, strain NPR1, hits give low values
[53] = locus YNL207W, strain RIO2, hits give low values
[54] = locus YNL222W, strain SSU72, hits give low values
[55] = locus YNL307C, strain MCK1 (second series), hits give low values
[56] = locus YOL078W, strain AVO1, hits give low values
[57] = locus YOL136C, strain PFK27, hits give low values
[58] = locus YOR061W, strain CKA2, hits give low values
[59] = locus YOR119C, strain RIO1, hits give low values
[60] = locus YOR231W, strain MKK1, hits give low values
[61] = locus YOR329C, strain SCD5, hits give low values
[62] = locus YPL031C, strain PHO85, hits give low values
[63] = locus YPL153C, strain RAD53, hits give low values
[64] = locus YPL204W, strain HRR25, hits give low values
[65] = locus YPL209C, strain IPL1, hits give low values
[66] = locus YPL256C, strain CLN2, hits give low values
[67] = locus YPR025C, strain CCL1, hits give low values
[68] = locus YPR106W, strain ISR1, hits give low values
[69] = locus YPR111W, strain DBF20, hits give low values
[70] = strain NNK1, hits give low values
[71] = strain TSCII, hits give low values

Measured: normalized growth

CS(=NC(=O)c1cccc(Cl)c1)c1ccc(OC(=O)c2ccc(Cl)cc2)cc1 (stereo not given)
inactive: [1] 0.969 | [2] 0.966 | [3] 0.97 | [4] 0.966 | [5] 0.967 | [6] 0.968 | [7] 0.964 | [8] 0.972 | [9] 0.964 | [10] 0.958 | [11] 0.958 | [12] 0.954 | [13] 0.967 | [14] 0.966 | [15] 0.972 | [16] 0.924 | [17] 0.95 | [18] 0.966 | [19] 0.966 | [20] 0.968 | [21] 0.943 | [22] 0.966 | [23] 0.96 | [24] 0.98 | [25] 0.981 | [26] 1.08 | [27] 1.1 | [28] 1.06 | [29] 1 | [30] 0.958 | [31] 0.946 | [32] 0.944 | [33] 0.949 | [34] 0.969 | [35] 0.983 | [36] 1.05 | [37] 0.945 | [38] 0.949 | [39] 0.935 | [40] 0.964 | [41] 1.02 | [42] 0.876 | [43] 0.952 | [44] 1 | [45] 0.94 | [46] 0.964 | [47] 0.934 | [48] 0.968 | [49] 0.979 | [50] 0.949 | [51] 0.971 | [52] 1.01 | [53] 0.964 | [54] 0.97 | [55] 0.982 | [56] 0.959 | [57] 0.936 | [58] 0.926 | [59] 1.01 | [60] 0.909 | [61] 0.969 | [62] 0.941 | [63] 0.968 | [64] 0.952 | [65] 0.974 | [66] 1.06 | [67] 0.968 | [68] 0.974 | [69] 0.975 | [70] 0.972 | [71] 0.965

CCOc1ccc(/C=C(\C#N)c2cccc(Cl)c2)cc1
inactive: locus YAL013W, strain DEP1, hits give low values 0.992 | locus YBR229C, strain ROT2, hits give low values 0.995 | locus YCL061C, strain MRC1, hits give low values 1.01 | [8] 1.01 | locus YDR150W, strain NUM1, hits give low values 0.975 | locus YEL061C, strain CIN8, hits give low values 0.955 | locus YGR078C, strain PAC10, hits give low values 0.979 | [26] 0.694 | locus YHR087W, strain rtc3, hits give low values 0.97 | locus YJL187C, strain SWE1, hits give low values 1.01 | locus YJR043C, strain POL32, hits give low values 1 | locus YJR075W, strain HOC1, hits give low values 0.967 | locus YLR039C, strain RIC1, hits give low values 0.892 | locus YLR058C, strain SHM2 (second series), hits give low values 0.982 | locus YLR262C, strain YPT6, hits give low values 0.952 | locus YML094W, strain GIM5, hits give low values 0.927 | locus YMR219W, strain ESC1, hits give low values 0.99 | locus YMR263W, strain SAP30, hits give low values 0.987 | locus YNL153C, strain GIM3, hits give low values 1.01 | locus YNL298W, strain CLA4 (second series), hits give low values 0.936 | locus YNL322C, strain KRE1, hits give low values 0.975 | locus YNR030W, strain Alg12, hits give low values 0.928 | locus YPL055C, strain LGE1, hits give low values 0.95 | locus YPL241C, strain CIN2, hits give low values 0.933 | locus YPR135W, strain CTF4, hits give low values 0.987
active: locus YDL134C, strain PPH21, hits give low values 0.915 | locus YLR085C, strain ARP6, hits give low values 0.723 | locus YMR307W, strain GAS1, hits give low values 0.645

CC(C)(C)CN/C(C#N)=C(/C#N)NCc1cccc(Cl)c1
inactive: [1] 0.993 | [2] 0.991 | [3] 0.98 | [4] 0.991 | [5] 0.991 | [6] 0.994 | [7] 0.993 | [8] 0.982 | [9] 0.997 | [10] 0.987 | [11] 0.991 | [12] 0.996 | [13] 0.991 | [14] 0.973 | [15] 0.988 | [16] 0.947 | [17] 0.988 | [18] 0.988 | [19] 0.992 | [20] 0.991 | [21] 0.99 | [22] 0.983 | [23] 0.966 | [24] 0.947 | [25] 0.871 | [26] 0.977 | [27] 0.995 | [28] 1.01 | [29] 0.896 | [30] 1 | [31] 0.883 | [32] 0.95 | [33] 0.982 | [34] 0.987 | [35] 0.97 | [36] 1 | [37] 0.986 | [38] 0.977 | [39] 0.954 | [40] 0.984 | [41] 1.04 | [42] 0.915 | [43] 0.974 | [44] 0.941 | [45] 0.965 | [46] 0.995 | [47] 0.973 | [48] 0.992 | [49] 0.978 | [50] 0.974 | [51] 0.984 | [52] 0.945 | [53] 0.98 | [54] 0.984 | [55] 0.877 | [56] 0.981 | [57] 0.955 | [58] 1 | [59] 1.04 | [60] 0.931 | [61] 0.99 | [62] 0.99 | [63] 0.988 | [64] 0.967 | [65] 0.982 | [66] 1.08 | [67] 0.986 | [68] 0.989 | [69] 0.964 | [70] 0.987 | [71] 0.985
